From PubChem BioAssay
Rows were chosen to be rich in hits. Some 1.2% of all compounds tested hit in one or more screens of this group.
NR5A2 inv ag: suppresses constitutive activity of human LRH-1; 0.13% of 360,000 active; O00482; HEK293T StAR-luciferase reporter, LRH-1 transfected, 24 h; inhibition, % at 3.6 µM;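 active means inhibition above the mean inhibition of all tested compounds plus 3 SD, cut at about 73% in these data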
SRC1 inh: human NCOA1 inhibition. Q15788. HEK293 GAL4-SRC1 luciferase reporter, luminescence. inhibition, % at 3.6 µM. 0.12% of 360,000 active;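 active means inhibition above the campaign mean plus 3 SD, with each screening campaign given its own cutoff, cut at about 60% in these data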
Shn3 3UTR inh: reduces Shn3 3'UTR luciferase signal in osteoblasts; 0.52% of 360,000 active; AID 588674; Clone20 osteoblast Shn3 3'UTR firefly luciferase, 24 h; inhibition, % at 12.5 µM;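 active means mean inhibition of at least 75% with every replicate also reaching 75%; inconclusive means mean inhibition at least 75% but some replicate below; inactive means mean inhibition below 75%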
SRC3 inh: human NCOA3 inhibition | AID 588352 | Q9Y6Q9 | 0.17% of 360,000 active | inhibition, % at 3.6 µM | HEK293 GAL4-SRC3 luciferase reporter, luminescence;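 active means inhibition above a per-campaign cutoff, the mean of all compounds plus 3 SD, cut at about 60% in these data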;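 further: higher means less SRC3-driven luciferase light from the GAL4 reporter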
Target sequence (Q9Y6Q9 whole entry, looked up, the tested form may be a part): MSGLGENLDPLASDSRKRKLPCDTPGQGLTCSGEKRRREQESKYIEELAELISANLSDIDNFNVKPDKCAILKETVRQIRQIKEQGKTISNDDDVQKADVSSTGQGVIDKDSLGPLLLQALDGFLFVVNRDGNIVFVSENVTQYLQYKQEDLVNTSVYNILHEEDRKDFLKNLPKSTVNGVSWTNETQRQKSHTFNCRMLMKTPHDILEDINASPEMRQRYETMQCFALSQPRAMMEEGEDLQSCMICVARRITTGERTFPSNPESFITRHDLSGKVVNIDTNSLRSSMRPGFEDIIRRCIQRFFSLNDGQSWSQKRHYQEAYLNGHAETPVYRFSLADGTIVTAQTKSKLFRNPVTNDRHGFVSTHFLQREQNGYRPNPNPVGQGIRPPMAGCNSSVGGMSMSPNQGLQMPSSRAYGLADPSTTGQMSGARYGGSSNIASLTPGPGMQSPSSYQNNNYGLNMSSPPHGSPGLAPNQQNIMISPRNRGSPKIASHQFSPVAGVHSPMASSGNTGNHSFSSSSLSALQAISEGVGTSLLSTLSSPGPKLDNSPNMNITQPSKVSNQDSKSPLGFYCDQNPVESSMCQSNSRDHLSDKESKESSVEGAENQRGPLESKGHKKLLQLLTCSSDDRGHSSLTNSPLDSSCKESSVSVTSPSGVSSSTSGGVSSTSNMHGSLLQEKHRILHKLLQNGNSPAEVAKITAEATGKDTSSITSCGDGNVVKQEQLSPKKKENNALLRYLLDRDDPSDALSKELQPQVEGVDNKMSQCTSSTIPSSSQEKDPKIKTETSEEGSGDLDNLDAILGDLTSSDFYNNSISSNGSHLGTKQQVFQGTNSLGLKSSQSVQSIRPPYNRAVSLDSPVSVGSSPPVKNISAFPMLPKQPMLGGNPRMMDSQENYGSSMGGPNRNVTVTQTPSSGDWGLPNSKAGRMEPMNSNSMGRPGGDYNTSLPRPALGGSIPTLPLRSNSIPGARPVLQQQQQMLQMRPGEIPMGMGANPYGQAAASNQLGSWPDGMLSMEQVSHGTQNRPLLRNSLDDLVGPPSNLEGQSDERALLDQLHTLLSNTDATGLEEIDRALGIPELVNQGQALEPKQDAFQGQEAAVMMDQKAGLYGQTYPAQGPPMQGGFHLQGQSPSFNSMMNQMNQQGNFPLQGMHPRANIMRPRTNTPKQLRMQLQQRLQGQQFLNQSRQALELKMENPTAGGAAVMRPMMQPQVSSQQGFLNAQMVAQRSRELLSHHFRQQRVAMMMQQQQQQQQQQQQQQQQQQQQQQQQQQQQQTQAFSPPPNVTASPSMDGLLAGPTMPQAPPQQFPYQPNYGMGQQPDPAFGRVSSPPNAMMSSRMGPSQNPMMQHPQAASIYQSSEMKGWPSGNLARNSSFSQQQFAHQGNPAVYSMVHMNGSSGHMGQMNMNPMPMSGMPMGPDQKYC
EBV LMP1 NFkB: Epstein-Barr LMP1 NF-kappaB reporter inhibition; 0.69% of 350,000 active; inhibition, % at 12.5 µM; AID 504558; LMP1-induced NF-kappaB luciferase reporter cells, luminescence; in the data active means inhibition above about 41%; inconclusive means no clear call, values can overlap the other calls
SRC2 inh: human SRC2 (NCOA2) inhibition | Q15596 | HEK293 GAL4-SRC2 luciferase reporter, luminescence | inhibition, % at 9 µM | 0.17% of 370,000 active;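 active means inhibition above the mean inhibition of all tested compounds plus 3 SD, set per campaign, cut at about 52% in these data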
Numbers stand for hits; - = inactive; ? = inconclusive; . = no result given; ! = a repeat was not active.

SMILES | NR5A2 inv ag | SRC1 inh | Shn3 3UTR inh | SRC3 inh | EBV LMP1 NFkB | SRC2 inh
Cc1ccc(C(C)C)c(OCc2ccc(C(=O)N/N=C/c3cccc(O)c3O)cc2)c1 | - | - | 93.6 | 65.0 | - | 73.4
CCCC(=O)Nc1cccc(NC(=O)c2ccccc2Br)c1 | - | - | - | - | - | 52
CC(C)N1CCCCC(NC(=O)c2ccc(F)cc2)C1=O (stereo unspecified) | . | . | . | . | . | -
C[C@@H]1/C=C/CC(=O)N2[C@H](CC(=O)N[C@@H]1c1ccccc1)C[C@@H](C)[C@H]2c1ccccc1 | . | . | . | . | . | -
CC(C)(C)c1ccc(C(=O)N2CCC(=O)N(C(CO)Cc3ccccc3)CC2)cc1 (stereo unspecified) | - | - | - | - | 78 | -
COc1ccc(S(=O)(=O)N2CCC(C(=O)NC3CC3)CC2)cc1 | - | - | - | - | - | -
CCC(=O)N1CCN(c2ccnc3cc(Cl)ccc23)CC1 | - | - | - | - | - | -
NC(Cc1ccc(C(F)(F)F)cc1)c1csc(NC(=O)Nc2ccccc2)n1 (stereo unspecified) | - | - | - | - | . | -
C=C1CC(COc2ccc3c(C)c(Cl)c(=O)oc3c2)(c2ccccc2)OC1=O (stereo unspecified) | - | - | 96.2 | - | - | -
Cc1ccsc1/C=N/Nc1cccc(C(=O)O)c1 | - | - | - | - | 66.2 | -
CC(=O)Nc1nc(C)c(-c2csc(Nc3cccc([N+](=O)[O-])c3)n2)s1 | - | - | - | - | 50 | -
O=C(NCC1COCCO1)C1CCN(S(=O)(=O)c2ccc(Br)s2)CC1 (stereo unspecified) | . | . | . | . | . | -
COC1C(O)CCC2(CO2)C1C1(C)OC1CC=C(C)C (stereo unspecified) | . | . | . | . | . | -
COC(=O)[C@H](C(C)C)N1CCc2nnn(Cc3ccc(C)cc3)c2-c2cc(F)ccc2S1(=O)=O | . | . | . | . | . | -
COc1ccc(S(=O)(=O)N2CCN(CC(=O)Nc3cc(OC)cc(OC)c3)CC2)cc1 | - | - | - | - | 79 | -
CCc1cc(Cl)c(OC)c(C(=O)NC[C@@H]2CCCN2CC)c1O | - | - | - | - | 70.7! | -
CC(O)C(NS(=O)(=O)c1ccc(Cl)cc1)C(=O)OCC(=O)c1ccc2c(c1)NC(=O)CO2 (stereo unspecified) | - | - | - | - | - | -
COc1ccc2c(c1)CCCN2C(=O)C1CCCN(S(=O)(=O)c2ccc(Cl)s2)C1 (stereo unspecified) | . | . | . | . | . | -
CC(C)c1ccc(-c2nc3ccccc3s2)cc1 | 82 | 82 | 88 | 87 | 70 | 80
O=C(NCc1cccnc1)/C(=C\c1ccc(-c2ccc(Br)cc2)o1)S(=O)(=O)c1ccccc1 | - | - | 96 | 84 | 63 | -
COc1ccccc1C=CC(=O)C=Cc1ccccc1OC | - | - | - | - | 66.0 | -
COc1ccc(-c2nc(-c3ccccn3)no2)cc1 | - | - | 88 | 69 | 81 | 75
COc1ccc(NC(=O)CCCOc2ccc(C)cc2)cc1S(=O)(=O)N1CCCCC1 | - | - | - | - | - | -
CCC(C)Nc1ccc(NC(C)CC)cc1 (stereo unspecified) | - | - | 89 | - | - | .
COC(=O)CSc1nnc(-c2ccc(NS(=O)(=O)c3ccc(C)c(C)c3)cc2)o1 | . | . | . | . | . | -
SMILES | NR5A2 inv ag | SRC1 inh | Shn3 3UTR inh | SRC3 inh | EBV LMP1 NFkB | SRC2 inh
CCOc1ccc(CN2C(=O)c3ccccc3C2=O)cc1C(=O)NC1CC(C)(C)NC(C)(C)C1 | - | - | - | - | 71 | -
CCOC(=O)[C@H]1[C@H]2COc3cc(OC)ccc3[C@@H]2N2C(=O)CN(C)C(=O)[C@@]12C | - | - | - | - | - | -
C=CCN1[C@H](C)COc2cccc(N3CCCC3)c2S1(=O)=O | . | . | . | . | . | -
CC1CC(C)CN(S(=O)(=O)c2ccc(C(=O)NCCCn3ccnc3)cc2)C1 (stereo unspecified) | 84 | - | - | 62 | - | .
CCN(CC)C(=O)C1CCN(S(=O)(=O)c2ccc3oc4ccccc4c3c2)CC1 | - | - | 86 | - | - | -
O=C(OC12CCCN(C1)/C(=C/c1ccc(Cl)cc1)C2)c1cccc(F)c1 (stereo unspecified) | . | . | . | . | . | -
Clc1ccccc1Nc1nc2ccccc2o1 | - | - | - | - | - | -
O=C(CCCN1C(=O)/C(=C\c2ccccc2)SC1=S)Nc1ccc(O)cc1 | - | - | - | - | - | -
COc1ccc(/C=C2\SC(=O)N(CCCC(=O)Nc3cc(Cl)ccc3C(=O)O)C2=O)cc1 | 82 | 78 | - | 83 | 74 | 92
Cc1ccc(NC(=O)c2oc3ccccc3c2COC(C)C)cc1S(=O)(=O)N1CCOCC1 | - | - | 87.9 | - | - | -
O=C(c1ccc2c(c1)OCO2)N1CCC(Oc2cccnc2)CC1 | . | . | . | . | . | -
C=C1CC2(OC1=O)c1ccccc1CCc1ccccc12 | - | - | 100 | - | - | -
Cc1c(/C(O)=C2/C(=O)C(=O)N(CCN3CCOCC3)C2c2ccccn2)cnn1-c1ccccc1 (stereo unspecified) | 83 | 84 | - | 85 | 55 | 80
COc1ccc(C=NNc2nc3ccccc3s2)cc1 | - | - | - | - | ? | -
COC1=C[C@H](C(=O)NCCNC(C)=O)[C@@]2(C)Cc3ccccc3[C@H]2CC1=O | . | . | . | . | . | -
O=C1c2ccccc2C(=O)C12OC2c1ccc(Cl)cc1Cl (stereo unspecified) | - | - | 95 | - | - | -
Cc1ccccc1NC(=O)N(C)[C@H]1C[C@H]2c3[nH]c4c(-c5ccc6c(c5)OCO6)cccc4c3CCN2C[C@H]1[C@H](C)O | . | . | . | . | . | -
CN(Cc1ccccc1)CC(O)COc1ccc(CNCCc2cccnc2)cc1 (stereo unspecified) | - | - | - | - | - | -
COC(=O)C1CCN(C(=O)COC(=O)c2n[nH]c3ccccc23)CC1 | - | - | - | - | - | -
Oc1c(N=NC(=S)Nc2ccccc2F)c2ccccc2n1Cc1ccc(F)cc1 | - | - | - | - | 51 | -
O=C(Nc1cccc2c1CCCC2)c1cc([N+](=O)[O-])ccc1Cl | - | - | - | - | 54 | 58
CC(C)(C)c1ccc(-c2nnc(SCc3ccccc3)n2Cc2ccco2)cc1 | . | . | . | . | . | -
CCC(C)(C)c1ccc(Oc2ccc(N)cc2)cc1 | - | 68 | 88 | 77 | 51 | 91
CCN1C(=O)[C@H]2[C@@H](c3ccc(-c4ccc(Cl)c(Cl)c4)cc3)N3CCCC[C@@]3(C(=O)OC)[C@H]2C1=O | - | - | - | - | - | -
COc1cccc(OC)c1C(=O)NCCSC1CCCCC1 | - | - | - | - | 59 | -
Cc1ccc(S(=O)(=O)N2CCCC2C(c2ccccc2O)c2cn(C)c3ccccc23)cc1 (stereo unspecified) | . | . | . | . | . | -
CCCCNS(=O)(=O)CC1NCc2ccc(C)cc21 (stereo unspecified) | . | . | . | . | . | -
COC(=O)Nc1sc2c(c1C(=O)NCc1ccco1)CCC2 | - | - | - | - | - | -
